Rows were chosen to be rich in hits. Some 9.4% of all compounds tested hit in one or more screens of this group.
IMPase cell inh – cell-permeable inhibitors of inositol monophosphatase (IMPase); CHO-M1 cells, IP1 accumulation, HTRF TR-FRET ratio; inhibition (IP1 accumulation), % at 46.1 µM; 120,000 tested, under 10 active; active means well fitted curve in the direction sought with a large enough effect in the signal ratio, not every such curve was filed as active; inconclusive means small, poorly fitted or top-dose-only effect, or a change in a side signal; inactive means no such curve, though single readings can be large or run the other way; the % refers to the signal ratio;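 further: cells stimulated with carbachol in lithium chloride buffer; plate controls were DMSO basal wells for no effect and reference inhibitor wells for full effect; higher means more IMPase inhibition seen as more IP1 and lower FRET ratio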
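Elevated IP1 in lysates lowers TR-FRET signal (665/620 ratio and 620 channel reported). Cells were CHO-M1, given carbachol (50 uM as added) plus 50mM LiCl, pH 7.4, 30 min, 37C; compounds titrated up to 46 uM; AC50 by Hill equation.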
HTT cytoprotect – Huntington cell model cytoprotection by ATP luminescence; PC12 HTT-Q103 induced, cytoprotection, ATP luminescence, 40 h; Potency, µM (highest dose often 56.4 µM), without a hit: cytoprotection (ATP increase), usual class: activators; 0.14% of 230,000 active; AID 1471; further: potency means the concentration at half of the fitted maximal effect; % of control where 0% means no effect; nearly all actives have a fitted effect of over 45% in size
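Huntington model: PC12 line, ecdysone-inducible HTTQ103 exon1–GFP, tebufenozide 100 nM. Test articles in a dose series. Endpoint luminescence from cellular ATP.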
HPGD inh – blocks human HPGD enzyme activity. purified HPGD, NADH fluorescence kinetic, PGE2 substrate. Potency, µM, for the others: at the highest dose activity change, negative = inhibition, most hits filed as inhibitors. 4.3% of 150,000 active; active means well fitted inhibition curve with a large enough effect, not every such curve was filed as active; inconclusive means small, poorly fitted or top-dose-only effect, or another doubt; inactive means no such curve, though single readings can be large or run the other way; further: potency means the concentration at half of the fitted maximal effect; on the % scale 0 is the no-effect control and ±100 the full control effect
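NADH formation kinetics: reaction with 30 uM PGE2 and 1 mM NAD+ (final), 20 nM enzyme, Tris-HCl pH 8 with Tween 20, after 15 min compound preincubation at room temperature. Fluorescence change, last versus first of five reads.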
ALDH1A1 inh – blocks purified human ALDH1A1 activity | Purified ALDH1A1, NADH fluorescence, propionaldehyde substrate | 7.3% of 220,000 active | P00352 | Potency, µM (highest dose often 75.3 µM), for inactives: at the highest dose activity, negative = inhibition, usual class: inhibitors; active means well fitted inhibition curve with a large enough effect, not every such curve was filed as active; inconclusive means small, poorly fitted or top-dose-only effect, or another doubt; inactive means no such curve, though single readings can be large or run the other way;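 further: potency means the concentration at half of the fitted maximal effect; plate controls were no enzyme wells and a reference inhibitor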
Target sequence (P00352 whole entry, looked up): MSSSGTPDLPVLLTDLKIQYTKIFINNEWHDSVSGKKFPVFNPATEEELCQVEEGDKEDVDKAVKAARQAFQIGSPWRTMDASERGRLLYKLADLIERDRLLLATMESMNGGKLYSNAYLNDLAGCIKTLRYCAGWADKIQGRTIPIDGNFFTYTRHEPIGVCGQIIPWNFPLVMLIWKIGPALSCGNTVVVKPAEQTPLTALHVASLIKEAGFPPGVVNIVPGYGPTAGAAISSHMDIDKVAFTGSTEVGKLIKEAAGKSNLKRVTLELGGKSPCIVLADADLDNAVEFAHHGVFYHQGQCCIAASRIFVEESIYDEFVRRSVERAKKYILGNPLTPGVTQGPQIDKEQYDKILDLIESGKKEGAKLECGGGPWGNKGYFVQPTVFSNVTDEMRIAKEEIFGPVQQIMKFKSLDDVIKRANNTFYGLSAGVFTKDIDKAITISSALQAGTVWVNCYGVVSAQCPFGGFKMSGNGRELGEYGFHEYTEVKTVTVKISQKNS
HttQ103 aggreg – inhibitors of mutant huntingtin aggregate formation in PC12 cells | PC12 HttQ103-GFP aggregates, Acumen cytometry, 40 h | Potency, µM (doses to about 46.1 µM), for inactives: top-dose activity change, negative = inhibition, actives largely listed as inhibitors | 1.1% of 220,000 active | AID 1688; further: potency means the concentration at half of the fitted maximal effect; on the % scale 0 is the no-effect control and ±100 the full control effect; nearly all actives have a fitted effect of over 60% in size
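Ecdysone-promoter PC12 model expressing HTT exon 1 Q103 fused to GFP, induced by tebufenozide at 100 nM final. Compounds titrated; aggregates sized 1–25 µm scored on a 488 nm laser cytometer.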
IMPase Li cell – membrane-permeable IMPase blocker, potentiated with lithium | CHO-M1 cells, IP1 TR-FRET (IP-One), carbachol + lithium | Potency, µM (top dose mostly 59.4 µM), inactives show at the highest dose activity, negative = IMPase inhibition, hits mostly inhibitors | 0.35% of 210,000 active | AID 1457;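 further: IP1 builds up when IMPase is blocked and the TR-FRET signal falls; potency means the concentration at half of the fitted maximal effect; plate controls were basal vehicle for no effect and high inhibitor control for full effect; nearly all actives have a fitted effect of over 50% in size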
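Readout is a homogeneous TR-FRET IP1 immunoassay (Ex 320, Em 665 and 620), where raised cytosolic IP1 lowers signal. Cells were CHO-M1 treated 30 min at 37C with test compounds plus a little lithium; AC50 values came from Hill-equation fitting.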
* marks the source's active call; other numbers are inactive results; ? = inconclusive; · = no result shown; [ ] = remark or other dose. Unless noted, the call rests on the fitted dose curve; in most records, active means well fitted curve in the direction sought with a large enough effect; inconclusive means small, poorly fitted or top-dose-only effect, or another doubt; inactive means no such curve, though single readings can be large; an effect the other way counts as inactive or inconclusive.

SMILES | IMPase cell inh | HTT cytoprotect | HPGD inh | ALDH1A1 inh | HttQ103 aggreg | IMPase Li cell
CN(C)c1ccc(-c2nn3c(-c4ccc(Cl)cc4)nnc3s2)cc1 | 15 | 1% | · | ? | 12% | ·
CC(C)(C)Cc1nnc(NS(=O)(=O)c2ccc(F)cc2)s1 | 8 | -12% | ? | ? | 1% | 0%[38.3 µM]
COC(=O)C1CSc2[nH]c(=O)sc2C1c1ccc(OC)c(OC)c1 (configuration not stated) | -19 | -21% | 3% | 7.9µM* | 8% | -11%[38.3 µM]
CCOCC(=O)Nc1nc2ccccc2s1 | 4 | 3%[10 µM] | -3% | 22µM* | ? | 8%
CC(Oc1ccc2c(-c3ccccc3)cc(=O)oc2c1)C(=O)O (configuration not stated) | -7 | 12%[10 µM] | ? | 28µM* | -2% | 0%[38.3 µM]
CC(=O)O[C@@H]1C(CO[Si](C)(C)C(C)(C)C)=C(Br)C(=O)[C@@H]2O[C@]12C | · | -95% | ? | -11% | · | 3%
CCCc1[nH]nc2c1C(c1ccsc1)C(C#N)=C(N)O2 (configuration not stated) | · | · | · | -12% | · | 1%
CC(C)C[C@@H](CC(=O)N[C@@H](CCC(=O)O)CC(=O)O)NC(=O)[C@@H]1CNCC[C@H]1NC(=O)C[C@@H](NC(=O)C[C@H](Cc1ccccc1)NC(=O)[C@@H]1CNCC[C@H]1N)C(C)C | · | -1%[1.9 µM] | -12% | ? | · | 24%
Cc1c(C(=O)COC(C)(C)C)[nH]c2ccccc12 | 12 | 3%[10 µM] | 4.5µM* | 6.3µM* | ? | 1%
CCNc1nc(NCC)nc(Oc2ccc(OCC)nn2)n1 | 9 | -17% | -7% | 10% | ? | -23%[38.3 µM]
CCN(CC)S(=O)(=O)c1ccc2c(c1)[nH]c(=S)n2CC | · | 7% | · | 18µM* | -14% | 8%
COCCNC(=O)c1ccc(CN2CCc3ccccc3C2)cc1 | · | · | 14µM* | 8% | -16% | 14%
COc1cccc(/C=N/NC(=O)c2cc(-c3ccc(C)cc3)n[nH]2)c1O | · | · | 40µM* | -1% | · | ·
O=C(Nc1ccccc1)N1CCCC2(CCN(C(=O)c3ccco3)CC2)C1 | · | 3% | 1% | 20µM* | · | 17%
O=C(CCS(=O)(=O)c1ccc(Br)cc1)Nc1cc(F)ccc1F | · | 4%[10 µM] | -2% | 22µM* | -8% | -2%
CSc1nsc(/C=C/Nc2cccc(Cl)c2)c1C#N | 6 | 6% | -5% | 11µM* | 23% | -13%[38.3 µM]
Cc1ccc(-c2nn(-c3ccccc3)cc2CN(Cc2ccccc2)C(=O)c2ccco2)o1 | 14 | -46% | -27% | 11µM* | ? | 20%[38.3 µM]
Cc1cc(NC(=S)Nc2cccc3ccccc23)n[nH]1 | · | · | · | 6.3µM* | 1% | -2%
COC(=O)c1ccccc1NC(=O)CSc1nccn1C | 3 | 10% | -11% | -10% | -1% | -5%[38.3 µM]
CCOc1cc(/C=N/N2C(=O)NC3(CCCCC3)C2=O)cc(Br)c1O | · | -48% | · | 15µM* | 4% | 7%
C[C@H]1C2=C3C(CC[C@H]4C(OCc5ccc(F)cc5C(F)(F)F)OC[C@](C)([C@@H]34)N(C(=O)OC(C)(C)C)C2)C(CO)C1CO (some centres not stated) | · | -7% | -17% | 4% | · | 6%
CCOc1ccc(Nc2cc(C)c(C#N)c3nc4ccccc4n23)cc1 | 3 | · | · | · | · | ·
O=C1NCCN(Cc2c(F)cccc2Cl)C1CC(=O)N1CCCCO1 (configuration not stated) | · | 29%[10 µM] | · | -16% | 4%[9.22 µM] | 4%
Cc1ccccc1-c1cc2c(nn1)-c1ccccc1C2=O | 8 | -123% | ? | 25µM* | 25µM* | 21%[38.3 µM]
COc1ccccc1CNC(=O)CSc1ccc(-c2cccs2)nn1 | · | -47% | · | ? | 8% | -16%
